Compounds without any hit were thinned out: in the full panel of roughly 83,000, 20% have a hit.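 Activity criterion: percent growth below 10, measured after cells in 96-well plates were exposed to a single compound concentration for 48 hours.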 Values without a mark were called inactive. Active and inactive are the calls of the source.
Key:
Assay in all cases: NCI-60 one-dose screen, 48 h (100 = growth as untreated, 0 = no growth, -100 = all killed)
SK-MEL-2 melanoma = settings: 10 µM unless noted
EKVX NSCLC = settings: 10 µM
SN12C renal = settings: 10 µM unless noted
UO-31 renal = settings: 10 µM unless noted
TK-10 renal = settings: 10 µM unless noted
ACHN renal = settings: 10 µM unless noted
CAKI-1 renal = settings: 10 µM unless noted
CCRF-CEM leukemia = settings: 10 µM
MOLT-4 leukemia = settings: 10 µM unless noted
A498 renal = settings: 10 µM unless noted

SMILES | growth (SK-MEL-2 melanoma) | growth (EKVX NSCLC) | growth (SN12C renal) | growth (UO-31 renal) | growth (TK-10 renal) | growth (ACHN renal) | growth (CAKI-1 renal) | growth (CCRF-CEM leukemia) | growth (MOLT-4 leukemia) | growth (A498 renal)
O=C1Nc2ccccc2/C1=C/c1cn(CC(O)Cn2cc(/C=C3\C(=O)Nc4ccccc43)c3ccccc32)c2ccccc12 (centres undefined) | -57.6% (active) | -62.3% (active) | -53.6% (active) | -9.18% (active) | -15.1% (active) | -68.4% (active) | 9.83% (active) | -30.6% (active) | -29.4% (active) | 
COC(=O)c1ccc(C(=Nc2ccc(N(C)C(=O)CN3CCN(C)CC3)cc2)c2c(O)[nH]c3ccc(C(=O)OC)cc23)cc1 | 47.7% | 64.3% | 17.3% | 38.3% | 51.7% | 18.6% |  | 12.3% | 14.8% | 18.2%
CC(=O)c1nn(-c2ccc(C)cc2)cc1C(=O)c1cc2c(ccc3ccccc32)oc1=O | 99.7% | 82.3% | 94.3% | 65.2% | 144% | 88.1% |  | 98.4% |  | 124%
O=C(/C=C\c1ccccc1Cl)c1ccccc1 | 128% | 96.4% | 102% | 71.5% | 111% | 92.5% | 90.8% | -16.3% (active) | 91.8% | 
N#Cc1ccc(NC2c3ccccc3CC2O)cc1 (centres undefined) | 103% | 114% | 107% | 83.1% | 119% | 104% | 106% | 94.6% | 91.5% | 
COc1cc([C@@H]2c3cc4c(cc3[C@H](O)[C@H]3COC[C@@H]23)OCO4)cc(OC)c1OC | 89.3% | 109% | 90.5% | 53.9% | 94.4% | 78.2% | 62.3% |  | 76.6% | 
OC(c1ccccc1)(c1ccccc1)C(F)(F)F | 97.7% | 102% | 94.9% | 98.1% | 95.7% | 94.8% | 97.8% | 84.7% | 102% | 
COc1ccc(C2=NN(C(=O)c3cc(-c4ccc(C)cc4)nc4ccccc34)C(c3cc(-c4ccccc4)nn3-c3ccccc3)C2)cc1 (centres undefined) | 94.9% | 99.6% | 97.7% | 79.8% | 113% | 98.6% |  | 81.5% | 84.7% | 91%
Cc1nn(-c2ccccc2)c(N)c1N=C1NC(=O)/C(=C/c2ccc(Cl)cc2)S1 | 100% | 90.8% | 85.8% | 73% | 104% | 87.3% | 66.8% | 68.2% | 87.9% | 
O=C1c2ccccc2CCc2ccccc21 | 102% | 89.4% | 96.7% | 84% | 99.3% | 102% | 90.5% | 91.8% | 111% | 
O=C(Nc1ccc(Cl)cn1)C1(c2ccccc2)CCCCC1 | 116% | 96% | 106% | 181% | 126% | 112% | 120% | 14.1% | 63.3% | 
COc1ccc(/C=C(/C(=O)N2CCCCC2)c2cc(OC)c(OC)c(OC)c2)cc1 | 28.5% | 42.5% | 39.2% | 48.2% | 77.3% | 49% |  | 14.1% | 30.9% | -2.33% (active)
c1ccc(Nc2ncc3c(n2)-c2cccn2CC3)cc1 | 101% | 66.2% | 85.7% | 49.1% | 90.8% | 74.4% | 72.4% | 102% | 99.4% | 
CN1CCN(Cc2ccc(NC(=O)c3cncc(C#Cc4c(N)ncc5ccc(F)cc45)c3)cc2C(F)(F)F)CC1 | -33% (active) | 50.7% | 36.4% | -78.9% (active) | 11.5% | -93.6% (active) | 25.2% | 0.436% (active) | 9.77% (active) | 
COc1ccccc1C(=O)Nc1cccc(-c2cc(=O)c3c(OC)c(OC)c(OC)cc3o2)c1 | 31.1% | 61.7% | 41% | 15.3% | 53.4% | 43% |  | 16% | 28.8% | 44.9%
O=C(C(=O)N1CCOCC1)c1ccc(O[C@H]2O[C@H](CO)[C@@H](O)[C@H](O)[C@@H]2O)cc1 | 107% | 116% | 101% | 91.5% | 103% | 95% | 100% | 109% | 103% | 
CCCCCc1ccnc(CC(=O)c2ccc(OC)cc2)c1 | 98.2% | 92.5% | 91.8% | 79.6% | 82% | 93.2% | 104% | 87.8% | 98.7% | 
CCNc1nnc(COc2ccc(CNC(=O)CCCC/C=C/C(C)C)cc2OC)o1 | 104% | 96.7% | 104% | 84.2% | 107% | 101% |  | 97.5% | 104% | 109%
Cc1cc2c(-c3nc4ccccc4[nH]3)c(O)c(O)cc2c(O)c1-c1c(C)cc2c(-c3nc4ccccc4[nH]3)c(O)c(O)cc2c1O | 7.6% (active) | 8.33% (active) | 9.17% (active) | -30.6% (active) | -6.24% (active) | 1.78% (active) |  | 3.98% (active) |  | -3.57% (active)
COc1ccc(C2=C/C(=C\c3ccc(Cl)cc3)C(=O)NN2C(=S)NN)cc1 | 97.3% | 94.2% | 104% | 79.6% | 129% | 96.5% |  | 91.6% |  | 99.3%
COC(=O)c1ccc2[nH]c(O)c(C(=Nc3ccc(N(C)C(=O)CN4CCN(C)CC4)cc3)c3ccc([N+](=O)[O-])cc3)c2c1 | 43.2% | 88.1% | 27.4% | 65.6% | 72.2% | 54.3% |  | 21.2% | 8.41% (active) | 25.9%
Oc1ccc(N=Nc2ccc(N=Nc3ccccc3)cc2)cc1 | 47.3% | 39.8% | 57.1% | 15.8% | 48.5% | 30.8% |  | 6.69% (active) | 4.57% (active) | 
COc1ccc(-n2nnnc2-c2cn[nH]c2C(F)(F)F)cc1 | 92.4% | 90.3% | 104% | 92.9% | 113% | 99.3% |  | 98.3% | 79% | 83.2%
O=C(/C=C1\C(=O)N(Cc2ccc([N+](=O)[O-])cc2)c2ccccc21)c1ccc(OCCN2CCCCC2)cc1 | -29.1% (active) | 1.78% (active) | -67% (active) | -97.1% (active) | -81.4% (active) | -98.6% (active) |  |  | -26.5% (active) | 56.6%
O=C(O)c1ccc(Br)nc1 | 96.1% | 95.6% | 98.1% | 86.3% | 86.8% | 103% |  | 95.7% | 99.8% | 
CC1=C(C)C[C@]2(C(=O)O[C@H]3CCCC[C@@H]32)[S@](=O)C1 | 86.3% | 109% | 102% | 91.2% | 89.7% | 120% |  | 105% |  | 
CC1=C[C@@H]2c3c(c(O)c(O)c4oc5cc(O)cc(O)c5c(=O)c34)[C@@H](c3cc(O)c(O)c4oc5cc(O)cc(O)c5c(=O)c34)[C@@H]2C(C)(C)C1 | -22.2% (active) | 8.51% (active) | 2.58% (active) | -10.2% (active) | 13.8% | 12.4% |  | 3.51% (active) | 4.1% (active) | -14% (active)

From PubChem BioAssay (NCI)
